Source: PubChem BioAssay AID1159580 (chemical genetic matrix, 2015)
In all, about 5,500 compounds went through this assay and about 2,000 (36%) were called active. Another 18% or so got no clear call; they are omitted. The list shows a part of the results. Unmarked numbers belong to inactive results. Cut-off read from the data, not from the text of the source: active = normalized growth mostly below about 0.91 (no sharp cut-off); inconclusive = no clear call, values can overlap the other calls; inactive = mostly above about 0.92.

Assay: chemical genetic growth profiling, strain panel (AID 1159580);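 note: tested at 20 µM; growth read once vehicle control cultures reached saturation at 30 °C; 1 = growth at the plate median or of vehicle wells; lower values mean less growth of the strain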
Conditions: S. cerevisiae deletion strains, growth OD

In the case of COC1C(O)C(O[C@H]2CC[C@]3(C=O)C4C(CC[C@]3(O)C2)[C@@]2(O)CC[C@H](C3=CC(=O)OC3)[C@@]2(C)C[C@H]4OC(C)=O)OC(C)C1OC(C)=O (some centres undefined), the normalized growth (locus YAL021C, strain ccr4, stronger effect = lower value) is reported as 0.977, the normalized growth (locus YAL026C, strain drs2, stronger effect = lower value) is reported as 1.02 and the normalized growth (locus YAL030W, strain snc1, stronger effect = lower value) is reported as 0.977. For the same compound, the normalized growth (locus YBL061C, strain skt5, stronger effect = lower value) was 1.02, the normalized growth (locus YBR009C, strain hhf1, stronger effect = lower value) was 0.973 and the normalized growth (locus YBR021W, strain FUR4, stronger effect = lower value) was 1.02. The normalized growth (locus YBR023C, strain chs3, stronger effect = lower value) was 1.01, the normalized growth (locus YBR171W, strain sec66, stronger effect = lower value) was 1.04 and the normalized growth (locus YBR229C, strain ROT2, stronger effect = lower value) was 1.02. The normalized growth (locus YBR231C, strain swc5, stronger effect = lower value) was 1, the normalized growth (locus YBR279W, strain paf1, stronger effect = lower value) was 1.01 and the normalized growth (locus YCL011C, strain gbp2, stronger effect = lower value) was 1. The normalized growth (locus YCL016C, strain dcc1, stronger effect = lower value) was 1, the normalized growth (locus YCL029C, strain bik1, stronger effect = lower value) was 1.05 and the normalized growth (locus YCL069W, strain vba3, stronger effect = lower value) was 1.01. For the same compound, the normalized growth (locus YCR088W, strain abp1, stronger effect = lower value) was 1.02, the normalized growth (locus YDL005C, strain med2, stronger effect = lower value) was 1.01 and the normalized growth (locus YDL035C, strain GPR1, stronger effect = lower value) was 1.03. For the same compound, the normalized growth (locus YDL040C, strain nat1, stronger effect = lower value) was 1.03, the normalized growth (locus YDL074C, strain BRE1, stronger effect = lower value) was 1.04 and the normalized growth (locus YDL101C, strain DUN1, stronger effect = lower value) was 1.02. It also gave a normalized growth (locus YDL134C, strain PPH21, stronger effect = lower value) of 1.03, a normalized growth (locus YDL185W, strain tfp1, stronger effect = lower value) of 1.01 and a normalized growth (locus YDL192W, strain arf1, stronger effect = lower value) of 1.03. The normalized growth (locus YDR001C, strain nth1, stronger effect = lower value) was 1.02, the normalized growth (locus YDR069C, strain doa4, stronger effect = lower value) was 0.951 and the normalized growth (locus YDR101C, strain arx1, stronger effect = lower value) was 1.04. It also gave a normalized growth (locus YDR137W, strain rgp1, stronger effect = lower value) of 1.04, a normalized growth (locus YDR159W, strain sac3, stronger effect = lower value) of 0.966 and a normalized growth (locus YDR162C, strain NBP2, stronger effect = lower value) of 1.06. For the same compound, the normalized growth (locus YDR195W, strain ref2) was 1.01, the normalized growth (locus YDR297W, strain sur2, stronger effect = lower value) was 0.956 and the normalized growth (locus YDR318W, strain mcm21, stronger effect = lower value) was 1.03. It also gave a normalized growth (locus YDR334W, strain swr1, stronger effect = lower value) of 1.02, a normalized growth (locus YDR335W, strain msn5, stronger effect = lower value) of 0.982 and a normalized growth (locus YDR388W, stronger effect = lower value) of 1.07. The normalized growth (locus YDR392W, strain spt3, stronger effect = lower value) was 1.04, the normalized growth (locus YDR502C, strain sam2, stronger effect = lower value) was 1.03 and the normalized growth (locus YEL003W, strain gim4, stronger effect = lower value) was 1.02. It also gave a normalized growth (locus YEL037C, strain rad23, stronger effect = lower value) of 1.01, a normalized growth (locus YEL061C, strain CIN8 (second series), stronger effect = lower value) of 1.02 and a normalized growth (locus YER015W, strain faa2, stronger effect = lower value) of 1. It also gave a normalized growth (locus YER016W, strain bim1, stronger effect = lower value) of 1.01, a normalized growth (locus YER110C, stronger effect = lower value) of 1.09 and a normalized growth (locus YER111C, strain swi4, stronger effect = lower value) of 1.02. It also gave a normalized growth (locus YER155C, strain BEM2 (second series), stronger effect = lower value) of 1.04, a normalized growth (locus YER155C, strain BEM2, stronger effect = lower value) of 1.03 and a normalized growth (locus YER167W, strain BCK2, stronger effect = lower value) of 1.03. The normalized growth (locus YFR010W, strain ubp6, stronger effect = lower value) was 1.04, the normalized growth (locus YGL078C, strain dbp3, stronger effect = lower value) was 1.03 and the normalized growth (locus YGL167C, strain pmr1, stronger effect = lower value) was 1.02. It also gave a normalized growth (locus YGL173C, strain kem1, stronger effect = lower value) of 1.03, a normalized growth (locus YGL227W, strain vid30, stronger effect = lower value) of 1.02 and a normalized growth (locus YGL240W, strain doc1, stronger effect = lower value) of 0.973. The normalized growth (locus YGL248W, strain PDE1, stronger effect = lower value) was 1.04, the normalized growth (locus YGL253W, strain hxk2, stronger effect = lower value) was 0.984 and the normalized growth (locus YGR135W, strain pre9, stronger effect = lower value) was 1.03. For the same compound, the normalized growth (locus YGR252W, strain gcn5, stronger effect = lower value) was 1.22, the normalized growth (locus YHR013C, strain ard1, stronger effect = lower value) was 1.01 and the normalized growth (locus YHR027C, strain rpn1, stronger effect = lower value) was 0.996. For the same compound, the normalized growth (locus YHR079C, strain IRE1 (second series), stronger effect = lower value) was 1.01, the normalized growth (locus YHR094C, strain hxt1, stronger effect = lower value) was 1.11 [resistant] (active) and the normalized growth (locus YHR129C, strain ARP1, stronger effect = lower value) was 1.03. It also gave a normalized growth (locus YHR142W, strain chs7, stronger effect = lower value) of 1.03, a normalized growth (locus YHR200W, strain rpn10, stronger effect = lower value) of 1.04 and a normalized growth (locus YIL066C, strain RNR3, stronger effect = lower value) of 1.04. It also gave a normalized growth (locus YIL073C, strain SPO22, stronger effect = lower value) of 1.1, a normalized growth (locus YIL125W, strain kgd1, stronger effect = lower value) of 0.996 and a normalized growth (locus YIR030C, strain dcg1, stronger effect = lower value) of 1.01. For the same compound, the normalized growth (locus YJL092W, strain hpr5, stronger effect = lower value) was 1.02, the normalized growth (locus YJL095W, strain BCK1 (second series), stronger effect = lower value) was 0.974 and the normalized growth (locus YJL095W, strain BCK1, stronger effect = lower value) was 1.07. The normalized growth (locus YJL115W, strain asf1, stronger effect = lower value) was 1.01, the normalized growth (locus YJL129C, strain trk1, stronger effect = lower value) was 1.04 and the normalized growth (locus YJL134W, strain LCB3, stronger effect = lower value) was 1.01. The normalized growth (locus YJL154C, strain vps35, stronger effect = lower value) was 1.01, the normalized growth (locus YJL164C, strain tpk1, stronger effect = lower value) was 1.02 and the normalized growth (locus YJL166W, strain qcr8, stronger effect = lower value) was 0.991. For the same compound, the normalized growth (locus YJL168C, strain set2, stronger effect = lower value) was 1.03, the normalized growth (locus YJL187C, strain SWE1 (second series), stronger effect = lower value) was 1.03 and the normalized growth (locus YJR043C, strain POL32, stronger effect = lower value) was 1.02. The normalized growth (locus YJR075W, strain HOC1, stronger effect = lower value) was 1.01, the normalized growth (locus YKL009W, strain mrt4, stronger effect = lower value) was 0.959 and the normalized growth (locus YKL068W, stronger effect = lower value) was 1.1 [resistant] (active). For the same compound, the normalized growth (locus YKL085W, strain MDH1 (second series), stronger effect = lower value) was 1.1 [resistant] (active), the normalized growth (locus YKL085W, strain MDH1, stronger effect = lower value) was 1.1 [resistant] (active) and the normalized growth (locus YKL160W, strain elf1, stronger effect = lower value) was 1.02. The normalized growth (locus YKR001C, strain vps1, stronger effect = lower value) was 1.02, the normalized growth (locus YKR026C, strain gcn3, stronger effect = lower value) was 1.02 and the normalized growth (locus YKR091W, strain srl3, stronger effect = lower value) was 1.02. For the same compound, the normalized growth (locus YLL001W, strain dnm1, stronger effect = lower value) was 1.02, the normalized growth (locus YLL026W, stronger effect = lower value) was 1 and the normalized growth (locus YLL041C, strain sdh2, stronger effect = lower value) was 0.985. It also gave a normalized growth (locus YLR027C, strain aat2, stronger effect = lower value) of 0.979, a normalized growth (locus YLR039C, strain RIC1, stronger effect = lower value) of 1.1 and a normalized growth (locus YLR058C, strain SHM2, stronger effect = lower value) of 1.02. For the same compound, the normalized growth (locus YLR102C, strain apc9, stronger effect = lower value) was 1.17 [resistant] (active), the normalized growth (locus YLR221C, strain rsa3, stronger effect = lower value) was 0.988 and the normalized growth (locus YLR258W, strain gsy2, stronger effect = lower value) was 0.973. The normalized growth (locus YLR262C, strain YPT6 (second series), stronger effect = lower value) was 1.05, the normalized growth (locus YLR268W, strain sec22, stronger effect = lower value) was 1.03 and the normalized growth (locus YLR320W, strain mms22, stronger effect = lower value) was 1.02. The normalized growth (locus YLR342W, strain FKS1, stronger effect = lower value) was 1.01, the normalized growth (locus YLR357W, strain rsc2, stronger effect = lower value) was 1.03 and the normalized growth (locus YLR370C, strain arc18, stronger effect = lower value) was 0.98. For the same compound, the normalized growth (locus YLR371W, strain rom2, stronger effect = lower value) was 1.16 [resistant] (active), the normalized growth (locus YLR384C, strain iki3, stronger effect = lower value) was 0.987 and the normalized growth (locus YLR418C, strain cdc73, stronger effect = lower value) was 1.02. It also gave a normalized growth (locus YML016C, strain PPZ1, stronger effect = lower value) of 1.02, a normalized growth (locus YML032C, strain rad52, stronger effect = lower value) of 1.03 and a normalized growth (locus YML120C, strain ndi1, stronger effect = lower value) of 0.969. It also gave a normalized growth (locus YML124C, strain tub3, stronger effect = lower value) of 1.02, a normalized growth (locus YMR058W, strain fet3, stronger effect = lower value) of 1.02 and a normalized growth (locus YMR078C, strain ctf18, stronger effect = lower value) of 1.07. The normalized growth (locus YMR125W, strain sto1, stronger effect = lower value) was 1.02, the normalized growth (locus YMR129W, stronger effect = lower value) was 0.978 and the normalized growth (locus YMR205C, strain PFK2, stronger effect = lower value) was 0.986. For the same compound, the normalized growth (locus YMR223W, strain ubp8, stronger effect = lower value) was 1.01, the normalized growth (locus YMR231W, strain pep5, stronger effect = lower value) was 1.02 and the normalized growth (locus YMR263W, strain SAP30, stronger effect = lower value) was 1.04. It also gave a normalized growth (locus YMR307W, strain GAS1, stronger effect = lower value) of 1.07, a normalized growth (locus YNL067W, strain RPL9B, stronger effect = lower value) of 1.02 and a normalized growth (locus YNL071W, strain lat1, stronger effect = lower value) of 1.03. The normalized growth (locus YNL209W, strain ssb2, stronger effect = lower value) was 0.994, the normalized growth (locus YNL233W, strain BNI4, stronger effect = lower value) was 1.04 and the normalized growth (locus YNL248C, strain rpa49, stronger effect = lower value) was 1.01. For the same compound, the normalized growth (locus YNL250W, strain rad50, stronger effect = lower value) was 1.04, the normalized growth (locus YNL271C, strain bni1, stronger effect = lower value) was 1.02 and the normalized growth (locus YNL298W, strain CLA4, stronger effect = lower value) was 1.07. The normalized growth (locus YNL307C, strain MCK1, stronger effect = lower value) was 1.12 [resistant] (active), the normalized growth (locus YNL322C, strain KRE1 (second series), stronger effect = lower value) was 1.02 and the normalized growth (locus YNR049C, strain mso1, stronger effect = lower value) was 0.972. The normalized growth (locus YNR052C, strain pop2, stronger effect = lower value) was 1.13 [resistant] (active), the normalized growth (locus YOL012C, strain htz1) was 1.05 and the normalized growth (locus YOL147C, strain pex11, stronger effect = lower value) was 1.02. The normalized growth (locus YOR001W, strain rrp6, stronger effect = lower value) was 0.97, the normalized growth (locus YOR061W, strain CKA2, stronger effect = lower value) was 1.04 and the normalized growth (locus YOR069W, strain VPS5, stronger effect = lower value) was 1.02. The normalized growth (locus YOR070C, strain gyp1, stronger effect = lower value) was 0.989, the normalized growth (locus YOR080W, strain dia2, stronger effect = lower value) was 1.01 and the normalized growth (locus YOR083W, strain WHI5, stronger effect = lower value) was 1.03. For the same compound, the normalized growth (locus YOR106W, strain vam3, stronger effect = lower value) was 1.01, the normalized growth (locus YOR136W, strain idh2, stronger effect = lower value) was 1.03 and the normalized growth (locus YOR144C, strain elg1, stronger effect = lower value) was 1.03. It also gave a normalized growth (locus YOR184W, strain ser1, stronger effect = lower value) of 1.05, a normalized growth (locus YOR265W, strain rbl2, stronger effect = lower value) of 0.993 and a normalized growth (locus YOR270C, strain vph1, stronger effect = lower value) of 1.04. It also gave a normalized growth (locus YOR290C, strain snf2, stronger effect = lower value) of 1.03, a normalized growth (locus YOR316C, strain cot1, stronger effect = lower value) of 1.08 and a normalized growth (locus YPL051W, strain arl3, stronger effect = lower value) of 1.02. The normalized growth (locus YPL078C, strain atp4, stronger effect = lower value) was 1.01, the normalized growth (locus YPL106C, strain sse1, stronger effect = lower value) was 1.05 and the normalized growth (locus YPL240C, strain hsp82, stronger effect = lower value) was 1.01. The normalized growth (locus YPL241C, strain CIN2, stronger effect = lower value) was 1.01, the normalized growth (locus YPR119W, strain clb2, stronger effect = lower value) was 1.11 [resistant] (active) and the normalized growth (locus YPR141C, strain kar3, stronger effect = lower value) was 0.98. It also gave a normalized growth (locus YPR163C, strain tif3, stronger effect = lower value) of 1.03, a normalized growth (locus YPR167C, strain met16, stronger effect = lower value) of 1.02 and a normalized growth (strain wtn01, stronger effect = lower value) of 1.02.
